Records with an inconclusive call do not appear. A call without a number means that no potency is given here. Active and inactive are the calls of the source. The call rests on the fitted dose curve; in most records, active means well fitted inhibition curve with a large enough effect; inconclusive means small, poorly fitted or top-dose-only effect, or effect the other way; inactive means flat fitted curve, though single readings scatter.
These compounds were tested against Lysosomal acid glucosylceramidase (Homo sapiens) (UniProt P04062) (assay: qHTS Assay for Inhibitors and Activators of N370S glucocerebrosidase as a Potential Chaperone Treatment of Gaucher Disease: Purified N370S Glucocerebrosidase Cleavage of Glucosylceramide). Conditions: purified N370S GCase; series mostly up to 77.6 µM.
Chain of Lysosomal acid glucosylceramidase (Homo sapiens) (P04062 whole entry N409S): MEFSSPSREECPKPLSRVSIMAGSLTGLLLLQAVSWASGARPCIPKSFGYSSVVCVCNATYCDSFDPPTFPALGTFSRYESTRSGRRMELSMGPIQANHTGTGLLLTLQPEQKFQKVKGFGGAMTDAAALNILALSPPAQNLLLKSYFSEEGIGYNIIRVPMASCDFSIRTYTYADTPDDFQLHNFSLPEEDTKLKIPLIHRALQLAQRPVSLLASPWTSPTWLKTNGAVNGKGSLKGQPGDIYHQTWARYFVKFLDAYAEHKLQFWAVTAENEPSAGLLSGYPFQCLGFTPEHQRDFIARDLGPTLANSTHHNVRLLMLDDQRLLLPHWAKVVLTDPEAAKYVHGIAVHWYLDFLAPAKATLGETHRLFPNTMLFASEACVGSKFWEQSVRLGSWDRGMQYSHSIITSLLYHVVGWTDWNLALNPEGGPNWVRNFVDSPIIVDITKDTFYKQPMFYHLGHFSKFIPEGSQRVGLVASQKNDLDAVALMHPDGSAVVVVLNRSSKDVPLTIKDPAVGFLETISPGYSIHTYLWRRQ
Excerpt: NIH Chemical Genomics Center [NCGC]
NIH Molecular Libraries Probe Production Centers Network [MLPCN]
Assay Submitter (PI): Wei Zheng
Glucocerebrosidase (GC) catalyzes the hydrolysis of beta-glucocerebroside to glucose and ceramide in lysosomes. Mutations in the glucocerebrosidase gene result in Gaucher disease, an autosomal recessive lysosomal storage disorder. Many of the mutations encountered in patients with Gaucher disease are missense alterations that may cause misfolding, decreased stability and/or mistrafficking of this lysosomal protein. […] These inhibitors include iminosugar analogs and three non-iminosugar inhibitors identified from a previous HTS of 62,000 compounds with the wild type recombinant enzyme. However, the enhancement of enzyme activity by the chaperone action of an enzyme inhibitor must be balanced against the direct inhibition of the enzyme. An enzyme activator could also function as a chaperone by binding to the enzyme and helping to correct its misfolding and mistrafficking. While activators for GC have not yet been identified, they may have better therapeutic potential than inhibitors. Therefore the discovery and development of chemical activators may provide a new strategy for the chaperone therapy.
We have optimized a new assay using N370S mutant GC derived from the spleen of a Gaucher patient. […] In addition, the MLPCN compound library has expanded, which increases the chance of finding new and better probes.
This assay characterizes compound activity using purified, mutant enzyme cleavage of the native substrate for the enzyme instead of mutant enzyme from tissue homogenate. Compound activity differences may be due to the absence of endogenous cofactors found in tissue homogenate as well as inherent differences in enzyme stability and catalytic activity using the difference substrates.
NCGC Assay Protocol Summary:
This is an enzyme assay using glucosylceramide from soy (Avanti Polar Lipids Catalog #: 131304P) as the substrate and recombinant human glucocerebrosidase as the enzyme preparation. Upon hydrolysis of the substrate, the glucose product can be detected using the Amplex Red Glucose Oxidase Assay Kit (Invitrogen catalog #: A22189). The product of this reaction can be read with a fluorescence plate reader with an excitation at 573 nm and an emission at 610 nm. Data were normalized to the controls for basal activity (without enzyme) and 100% activity (with enzyme). The AC50 values were determined from concentration-response data modeled with the standard Hill equation.
Assay buffer for enzyme reaction: 50 mM citric acid (titrated with potassium phosphate to pH 5.9), 0.01% Tween-20 (pH 5.9 is an optimal condition for this enzyme assay)
Assay buffer for Amplex Red reaction: Tris-HCl, pH 7.5
1536-well assay protocol for the glucocerebrosidase assay:
(1) Add 2 ul/well glucocerebrosidase enzyme solution (5 nM final)
(2) Add 23 nL compounds in DMSO solution. The final titration was 0.7 nM to 77 uM.
(3) Add 1 ul of glucosylceramide solution (50 uM final)
(4) Incubate at 37C for 40 min
(5) Add 2 ul tris-HCl buffer with Amplex Red reagents
(6) Incubate 45 min at room temperature.
(7) Detect the assay plate in a ViewLux plate reader (PerkinElmer) with Ex=573 nm and Em=610nm.
Keywords: Glucocerebrosidase, beta-glucosidase, Gaucher Disease, pharmacological chaperone, chaperone therapy, high throughput screening, glucocerebrosidase inhibitor, MLSMR, MLSCN, NIH Roadmap, qHTS and NCGC
In the case of `c1ccc2c(NCC3CCCO3)nc(N3CCOCC3)nc2c1` (configuration not stated), the Potency is reported as “inactive”. In the case of `COc1ccc(N(CC(=O)NC2CCCCC2)S(=O)(=O)c2c(C)[nH]c(=O)[nH]c2=O)cc1`, the Potency is reported as “inactive”. With `c1ccc(CNc2nc(-c3cccs3)nc3ccccc23)cc1` the Potency was “inactive”. `OCCNc1nc(-c2cccs2)nc2ccccc12` was tested, and the Potency was “inactive”. In the case of `O=S(=O)(c1ccc(Cl)cc1)N1CCN(c2nc(-c3ccc(F)cc3)nc3cc(Cl)ccc23)CC1`, the Potency is reported as “inactive”. With `Cc1cc(C)n2ncc(C(=O)Nc3ccc(Cl)c(Cl)c3)c2n1` the Potency was “inactive”. `O=S(=O)(c1ccc2c(c1)OCCO2)N1CCN(c2nc(-c3ccccc3)nc3ccccc23)CC1` was tested, and the Potency was “inactive”. With `CC(=O)Nc1ccc(NC(=O)COc2ccccc2C(=O)Nc2cccc(Cl)c2Cl)cc1` the Potency was “inactive”. For `CCOc1ccc(N(CC(=O)Nc2ccc(C)cc2)S(=O)(=O)c2c(C)[nH]c(=O)[nH]c2=O)cc1`, the Potency was “inactive”. With `COc1ccccc1OCC(=O)Nc1oc(-c2ccccc2)c(-c2ccccc2)c1C#N` the Potency was “inactive”. In the case of `O=S(=O)(c1cccc2ccccc12)N1CCN(c2nc(-c3cccs3)nc3ccccc23)CC1`, the Potency is reported as “inactive”. With `Cc1ccccc1-c1nccc(NCc2cccs2)n1` the Potency was “inactive”. `Clc1ccccc1-c1nccc(NCc2ccccc2)n1` was tested, and the Potency was “inactive”. In the case of `Cc1ccc(S(=O)(=O)N2CCN(c3nc(-c4cccs4)nc4ccccc34)CC2)cc1`, the Potency is reported as “inactive”. In the case of `O=S(=O)(c1ccc(F)cc1)N1CCN(c2nc(-c3ccccc3)nc3cc(Cl)ccc23)CC1`, the Potency is reported as “inactive”. `O=S(=O)(c1ccccc1Cl)N1CCN(c2nc(-c3cccs3)nc3ccccc23)CC1` was tested, and the Potency was “inactive”. For `Nc1nc(-c2ccccc2)c(N=Nc2ccc(Cl)cc2)s1`, the Potency was “inactive”. `O=S(=O)(c1ccc(F)cc1)N1CCN(c2nc(-c3ccc(F)cc3)nc3cc(Cl)ccc23)CC1` was tested, and the Potency was “inactive”. For `O=S(=O)(c1ccc2ccccc2c1)N1CCN(c2nc(-c3cccs3)nc3ccccc23)CC1`, the Potency was “inactive”. With `CC(C)(C)C(=O)OCCNc1nc(-c2ccccc2)nc2ccccc12` the Potency was 39.8 µM (active). `Cc1cc(C)n2ncc(C(=O)Nc3cccc(O)c3)c2n1` was tested, and the Potency was “inactive”. For `COc1ccc(-c2nc(N3CCN(S(=O)(=O)c4ccccc4)CC3)c3ccccc3n2)cc1`, the Potency was “inactive”.
